The list is not random: actives were taken first. Their share in the collection is about 12%.
BAZ2B block = BAZ2B (human) inhibition | AlphaScreen BAZ2B-H3K14Ac peptide displacement | Potency, µM (doses to about 114 µM), for the others: at the highest dose activity change, negative = inhibition, most hits filed as inhibitors | 360,000 tested, 4.4% active | AID 504333; note: % is set by controls: 0 for no effect and ±100 for the full control effect; nearly all actives have a fitted effect of over 60% in size
Target sequence (Q9UIF8 whole entry, looked up): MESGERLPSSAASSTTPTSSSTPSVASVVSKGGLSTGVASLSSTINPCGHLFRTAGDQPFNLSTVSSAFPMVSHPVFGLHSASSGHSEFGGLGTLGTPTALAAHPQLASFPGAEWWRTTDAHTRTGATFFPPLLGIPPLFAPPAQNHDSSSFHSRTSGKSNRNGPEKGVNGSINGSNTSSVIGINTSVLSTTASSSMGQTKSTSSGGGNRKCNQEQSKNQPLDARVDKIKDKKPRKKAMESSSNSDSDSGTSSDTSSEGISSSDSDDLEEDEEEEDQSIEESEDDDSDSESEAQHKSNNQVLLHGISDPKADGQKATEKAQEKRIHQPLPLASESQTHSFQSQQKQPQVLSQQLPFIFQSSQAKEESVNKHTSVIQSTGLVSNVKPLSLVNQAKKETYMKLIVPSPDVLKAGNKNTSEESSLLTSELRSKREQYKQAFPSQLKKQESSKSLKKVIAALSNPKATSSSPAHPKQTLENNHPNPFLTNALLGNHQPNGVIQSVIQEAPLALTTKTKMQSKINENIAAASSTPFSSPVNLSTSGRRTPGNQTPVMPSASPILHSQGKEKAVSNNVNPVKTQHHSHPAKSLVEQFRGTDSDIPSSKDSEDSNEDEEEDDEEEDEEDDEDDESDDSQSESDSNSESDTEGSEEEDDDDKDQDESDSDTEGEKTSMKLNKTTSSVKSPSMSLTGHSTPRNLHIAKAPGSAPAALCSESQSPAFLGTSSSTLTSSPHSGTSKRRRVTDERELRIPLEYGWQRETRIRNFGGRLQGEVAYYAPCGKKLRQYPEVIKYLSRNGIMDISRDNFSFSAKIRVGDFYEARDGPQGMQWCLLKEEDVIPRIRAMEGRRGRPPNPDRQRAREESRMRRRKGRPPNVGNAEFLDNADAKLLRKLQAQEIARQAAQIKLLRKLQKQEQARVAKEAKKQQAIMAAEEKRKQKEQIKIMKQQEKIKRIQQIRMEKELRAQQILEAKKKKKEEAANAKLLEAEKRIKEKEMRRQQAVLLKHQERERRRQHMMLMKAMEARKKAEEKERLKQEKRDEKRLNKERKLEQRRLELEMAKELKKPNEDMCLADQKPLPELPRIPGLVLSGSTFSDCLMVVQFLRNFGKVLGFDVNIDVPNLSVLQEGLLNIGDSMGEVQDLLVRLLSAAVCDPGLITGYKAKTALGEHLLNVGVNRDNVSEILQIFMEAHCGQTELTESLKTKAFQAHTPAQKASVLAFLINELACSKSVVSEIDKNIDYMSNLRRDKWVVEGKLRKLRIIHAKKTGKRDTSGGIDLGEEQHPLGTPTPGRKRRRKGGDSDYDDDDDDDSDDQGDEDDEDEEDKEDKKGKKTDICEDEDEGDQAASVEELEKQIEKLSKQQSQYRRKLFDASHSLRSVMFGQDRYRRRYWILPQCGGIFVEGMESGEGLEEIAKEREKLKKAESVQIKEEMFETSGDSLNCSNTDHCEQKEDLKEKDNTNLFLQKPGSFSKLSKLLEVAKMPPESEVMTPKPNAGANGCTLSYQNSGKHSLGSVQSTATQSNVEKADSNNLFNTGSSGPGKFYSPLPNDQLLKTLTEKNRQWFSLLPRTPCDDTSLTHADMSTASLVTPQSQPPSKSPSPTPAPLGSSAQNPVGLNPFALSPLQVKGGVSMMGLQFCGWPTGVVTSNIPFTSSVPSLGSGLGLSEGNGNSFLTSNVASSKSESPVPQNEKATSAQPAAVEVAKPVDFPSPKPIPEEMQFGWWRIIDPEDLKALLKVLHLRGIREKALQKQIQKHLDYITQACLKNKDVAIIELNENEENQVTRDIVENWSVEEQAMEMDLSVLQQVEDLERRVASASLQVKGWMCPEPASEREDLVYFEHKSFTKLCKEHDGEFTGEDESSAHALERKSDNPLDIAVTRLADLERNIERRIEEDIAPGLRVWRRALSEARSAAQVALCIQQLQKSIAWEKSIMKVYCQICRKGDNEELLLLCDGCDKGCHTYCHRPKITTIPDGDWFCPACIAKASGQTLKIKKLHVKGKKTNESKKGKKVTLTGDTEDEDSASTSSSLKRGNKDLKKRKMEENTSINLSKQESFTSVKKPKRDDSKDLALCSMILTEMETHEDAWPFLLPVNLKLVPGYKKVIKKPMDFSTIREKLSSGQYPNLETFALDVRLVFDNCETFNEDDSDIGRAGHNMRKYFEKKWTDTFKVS
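Multi-concentration screen (max 110 uM) measuring displacement of acetylated histone H3 peptide from BAZ2B by AlphaScreen, using 50 nM protein, 50 nM peptide and 10 ug/mL streptavidin donor plus Ni-chelate acceptor beads.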
Sfp PPTase inh = Sfp phosphopantetheinyl transferase inhibition | AID 1490 | Q9F4F7 | Potency, µM, for inactives: largest response in the series, negative = inhibition, hits mostly inhibitors | Biochemical Sfp PPTase activity, qHTS | 310,000 tested, 3.5% active;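 note: the enzyme is Sfp with the accession as filed and its product quenches rhodamine fluorescence; 0% = enzyme reaction without inhibitor and -100% = no enzyme wells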
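Fluorescence-quenching assay: 15 nM Sfp-PPTase preincubated 15 min at room temperature with compound, then 5 uM rhodamine-CoA and 12.5 uM BHQ-2-labelled YbbR peptide added. Fluorescence (ex 525/em 598 nm) read at start and after 30 min; difference gives rate.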
HP1b chromo inh = blocks HP1-beta chromodomain binding to methylated histone tails. AlphaScreen HP1-beta / biotin-H3K9me3 peptide binding. Potency, µM (titrated, usually from 114 µM), without a hit: at the highest dose activity change, negative = inhibition, most hits filed as inhibitors. 390,000 tested, 0.56% active; note: nearly all actives have a fitted effect of over 70% in size
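HP1-beta protein (50 nM final) preincubated 30 min at room temperature with biotinylated H3(1-18)K9me3 peptide (50 nM) in PBS pH 7.4, 0.01% Tween-20, then compound added for 30 min. AlphaScreen streptavidin donor/nickel chelate acceptor beads (10 ug/mL final), 30 min dark, luminescence read.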
G9a block = blocks human histone lysine methyltransferase G9a | G9a H3K9 monomethylation, AlphaScreen, 2 h | Potency, µM (doses to about 102 µM), without a hit: at the highest dose activity, negative = inhibition, most hits filed as inhibitors | 350,000 tested, 8.8% active | Q96KQ7 | AID 504332; note: % is set by controls: 0 for no effect and ±100 for the full control effect; nearly all actives have a fitted effect of over 75% in size
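Compounds were preincubated with 20 nM G9a for 15 min, after which biotinylated H3K9 peptide (500 nM) and SAM (20 uM) started a 2 h room-temperature reaction. Monomethylated product was quantified by antibody-based AlphaScreen chemiluminescence.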
JMJD2A Tudor = inhibitors of human JMJD2A Tudor domain | O75164 | AlphaScreen JMJD2A-Tudor / H3K4me3 peptide binding | Potency, µM (top dose mostly 114 µM), without a hit: at the highest dose activity change, negative = inhibition, hits mostly inhibitors | 390,000 tested, 4.4% active | AID 504339; note: % is set by controls: 0 for no effect and ±100 for the full control effect; nearly all actives have a fitted effect of over 50% in size
L3MBTL1 inh = inhibitors of human L3MBTL1; Q9Y468; AlphaScreen L3MBTL1–H3K9me1 peptide binding; Potency, µM (titrated, usually from 57.1 µM), for inactives: at the top dose activity, negative = inhibition, usual class: inhibitors; 230,000 tested, 0.66% active; AID 485360; note: % is set by controls: 0 for no effect and ±100 for the full control effect; nearly all actives have a fitted effect of over 60% in size
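Displacement of a biotinylated histone H3(1-15) peptide monomethylated at Lys9 (75 nM) from L3MBTL1 (50 nM) was measured by AlphaScreen after a 30 min room-temperature compound incubation; cefsulodin titration served as intraplate control.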
* = called active by the depositor; ? = inconclusive; . = not tested or not shown; [ ] = another dose, or the depositor's remark. Calls come from the whole dose curve; as a rule, active = well fitted curve in the direction sought with a large enough effect; inconclusive = small, poorly fitted or top-dose-only effect, or another doubt; inactive = no such curve, though single readings can be large; an effect the other way counts as inactive or inconclusive. Potency is the fitted concentration of half-maximal effect.

SMILES | BAZ2B block | Sfp PPTase inh | HP1b chromo inh | G9a block | JMJD2A Tudor | L3MBTL1 inh
CCc1nccn1S(=O)(=O)c1ccc(OC)c(OC)c1 | 4.0% | 3.4% | 21.0% | -12.8% | -21.4% | .
COc1ccc2oc(-c3ccc(C)c(NC(=O)c4ccc5c(c4)OCCO5)c3)nc2c1 | -13.7% | . | 13.9% | -7.1%[59 µM] | -6.0% | .
Cc1cccc(C)c1NC(=O)CCCSc1nnc(N)s1 | -2.8% | 1.0% | 48.2% | 50.1µM* | -2.3% | -5.7%
CCOC(=O)c1ccc2c(c1)[n+](CC)c(C)n2-c1ccccc1 | ? | -5.9% | -24.6% | 31.6µM* | 0.7% | 6.5%
CCOC(=O)C1CCN(C2=NC(=O)/C(=C/c3ccc(Cl)cc3)S2)CC1 | ? | -10.1% | 23.2% | 0.2% | -12.3% | .
Cc1ccc(S(=O)(=O)N2CCCCC2)cc1C(=O)NCC1CCCO1 (configuration not stated) | -1.5% | 16.0% | 18.4% | 19.2% | 2.2% | .
CC(Cc1n[nH]c(=S)o1)c1ccccc1 (configuration not stated) | ? | -18.9% | 33.5% | 8.91µM* | ? | 5.7%
Cc1cc(NC(=O)c2cccc(Oc3ccccc3)c2)n[nH]1 | ? | 5.7% | 39.3% | -37.4% | -23.8% | .
COC(=O)C1=C(CSc2nc3c(cc2C#N)CN(C)CC3)OC(N)=C(C#N)C1c1ccccc1F (configuration not stated) | ? | 22.4µM* | -19.2% | 14.1µM* | ? | -23.1%
COCCn1c(N)c(C(=S)NC(=O)c2cccs2)c(=O)[nH]c1=O | -13.6% | 25.1µM* | -6.9% | ? | -19.2% | -8.0%
O=[N+]([O-])c1cccc(S(=O)(=O)Nc2ccc(S(=O)(=O)N3CCCC3)cc2)c1 | . | . | 37.9% | . | -7.6% | .
CSc1cccc(Nc2ccc(S(=O)(=O)N3CCOCC3)cc2[N+](=O)[O-])c1 | ? | . | -13.8% | ? | ? | -29.6%
CCCN(CCC)C(=S)NC(=O)c1ccc(-c2ccccc2)cc1 | ? | ? | 15.9% | 30.1%[12.7 µM] | 50.1µM* | ?
C=CCC1C=CC(OC(=O)OCC)C(COC(=O)OCC)O1 (configuration not stated) | . | 6.5% | . | . | . | .
C=CCn1c(SC(C)C#N)nc2ccccc2c1=O (configuration not stated) | . | . | 23.3%[57 µM] | . | -8.5%[57.1 µM] | .
COCCN(C(=O)COC(=O)C1CCC(C(C)(C)C)CC1)c1c(N)n(Cc2ccccc2)c(=O)[nH]c1=O (configuration not stated) | 0.6% | . | 20.9% | 31.6µM* | -14.9% | 10.6%
COc1ccc(C(=S)N2CCOCC2)cc1OS(=O)(=O)c1ccc(Br)cc1 | -38.9% | -4.7% | -11.3% | 44.7µM* | -27.4% | .
COc1ccccc1C1CC(=O)Nc2cc3c(cc21)OCCO3 (configuration not stated) | -31.7% | -8.3% | -4.6% | -36.0%[59 µM] | -30.2% | .
CN(C)c1ccc(C=Nc2ccc(N(C)C)cc2)cc1 | 20µM* | 22.4µM* | 50.1µM* | ? | 56.2µM* | ?
COc1cc(/C=N/NC(=O)NC2CCCCC2)cc(OC)c1O | -14.4% | -12.7% | -6.5% | 50.1µM* | -18.5% | -4.1%
CCOC(=O)c1c(NC(=S)Nc2ccc(Cl)cc2)sc2c1CCN(C)C2 | ? | ? | -17.3% | ? | ? | -8.1%
CCOC(=O)c1c(NC(=O)c2cccs2)sc(C)c1CC | 222.0% | -11.8% | 182.6% | 229.6% | 78.6% | 79.8%
Cc1c(C(=O)O)sc2nc(CSc3nnc(-c4ccc(F)cc4)n3C)[nH]c(=O)c12 | ? | 12.9% | 3.3% | 35.5µM* | ? | 1.6%[2.29 µM]
O=C(CN1C(=O)C2CC=CCC2C1=O)N1CCN(S(=O)(=O)c2ccccc2)CC1 (configuration not stated) | . | . | 32.8% | . | 2.6% | 2.2%
O=C(NCc1n[nH]c(=S)n1-c1ccccc1Cl)c1ccc(S(=O)(=O)N2CCCCC2)cc1 | 4.1% | -3.2% | 37.8% | 10µM* | -32.4% | .

Assay outcomes: PubChem, National Center for Advancing Translational Sciences (NCATS)
